SW480 rereplic: A quantitative high throughput screen for small molecules that induce DNA re-replication in SW480 colon adenocarcinoma cells | SW480 DNA re-replication, Hoechst DNA content imaging, 48 h | Potency, µM (top dose mostly 46.1 µM), for inactives: at the highest dose re-replication activation, usual class: activators | 1.8% of 340,000 active | AID 624297, 2012; note: % of control where 0% means no effect; nearly all actives have a fitted effect of over 55% in size
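250 cells/well; 23 nL cpd via pin tool; 48 hr, 37 C, 5% CO2; Hoechst 40 min; imager read of total nuclear intensity, ex 405/em 500-530 nm.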
HT1080 IDH1KD tx: qHTS for induction of synthetic lethality in tumor cells producing 2HG: qHTS for the HT-1080-IDH1KD cell line. HT-1080 IDH1 knockdown viability, ATP luminescence, 48 h. Potency, µM (highest dose often 46.1 µM), inactives show at the top dose activity, negative = toxicity, hits mostly cytotoxic. 2% of 360,000 active;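 note: 0% = DMSO wells and -100% = cell-free medium wells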
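In this qHTS, HT-1080 cells depleted of IDH1 are exposed for 48 h at 37 °C to compound titrations. Toxicity is scored from CellTiter-Glo luminescence, with DMSO as full viability and medium alone as none.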
KB-3-1 tox: qHTS assay for MDR1-selective chemotherapeutics: Primary screen using the parental adenocarcinoma cell KB-3-1; 1.4% of 400,000 active; KB-3-1 viability, CellTiter-Glo ATP luminescence, 72 h; Potency, µM (titrated, usually from 46.1 µM), most hits filed as cytotoxic; note: % is set by controls: 0 for no effect and ±100 for the full control effect; nearly all actives have a fitted effect of over 60% in size
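Parental KB-3-1 viability, qHTS format: 72 h compound exposure, 37 °C; CellTiter-Glo; media-only wells and DMSO plates as controls; concentration-effect fits on corrected data.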
KB-V1 cytotox: qHTS assay for MDR1-selective chemotherapeutics: Primary screen using the drug-selected MDR subline cells KB-V1; KB-V1 MDR cells viability, CellTiter-Glo, 72 h; 3.4% of 400,000 active; Potency, µM (doses to about 46.1 µM), hits mostly cytotoxic; note: % is set by controls: 0 for no effect and ±100 for the full control effect; nearly all actives have a fitted effect of over 60% in size
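Cytotoxicity via CellTiter-Glo luminescence after 72 h compound exposure at 37 degrees C. Cells: drug-selected KB-V1 line, DMEM phenol-red free plus 10% FBS. Compounds tested at multiple concentrations; normalized data fitted to concentration-effect curves.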
HT1080NT lethal: qHTS for induction of synthetic lethality in tumor cells producing 2HG: qHTS for the HT-1080-NT fibrosarcoma cell line; 1.6% of 360,000 active; Potency, µM (series often up to 46.1 µM), for inactives: at the top dose activity, negative = less viability, most hits filed as cytotoxic; HT-1080-NT fibrosarcoma viability, CellTiter-Glo ATP luminescence, 48 h;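 note: NT is the 2HG producing partner of a matched IDH1 knockdown line; 0% = DMSO-treated cells and -100% = media-only wells without cells; nearly all actives have a fitted effect of over 55% in size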
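Read-out is CellTiter-Glo luminescence after 10 minutes at room temperature, following 48 hours' compound treatment of HT-1080-NT cells (750 cells/well, RPMI, 5% FBS, 37 degrees C).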
MCF10A rereplic: A quantitative high throughput screen for small molecules that induce DNA re-replication in MCF 10a normal breast cells; MCF 10A DNA re-replication, Hoechst nuclear intensity, 48 h; Potency, µM (top dose mostly 46.1 µM), for inactives: at the top dose activity, positive = re-replication, usual class: activators; 2.9% of 350,000 active; AID 624296, 2012; note: % of control where 0% means no effect; nearly all actives have a fitted effect of over 50% in size
* = called active by the depositor; i = inactive; ? = inconclusive; nt = no result given. Compounds with a hit are over-represented: about 7.9% of the library has one in this group of screens. Calls come from the whole dose curve; as a rule, active = well fitted curve in the direction sought with a large enough effect; inconclusive = small, poorly fitted or top-dose-only effect, or another doubt; inactive = no such curve, though single readings can be large; an effect the other way counts as inactive or inconclusive. Potency is the fitted concentration of half-maximal effect.

SMILES	SW480 rereplic	HT1080 IDH1KD tx	KB-3-1 tox	KB-V1 cytotox	HT1080NT lethal	MCF10A rereplic
O=C(CCC1N=C2c3ccccc3N=C(SCc3ccc(Cl)cc3)N2C1=O)NCc1ccco1 (stereo not given)	?	-20%	?	6.5µM*	-3%	?
O=C(NC1CCCC1)C(c1ccncc1)N(C(=O)c1csnn1)c1cccc(Cl)c1 (stereo not given)	-2%	4%	i	i	10%	29%
O=C(O)c1sc2cc(C(F)(F)F)cnc2c1-c1ccccc1	-6%	-1%	i	i	-5%	5%
Cc1ccc2ccc(C(Nc3ccccc3)c3ccc(C(C)C)cc3)c(O)c2n1 (stereo not given)	nt	?	15µM*	?	?	nt
Fc1ccc(/C=N/NC2=Nc3cccc4cccc2c34)cc1	3%	0%	i	?	-2%	16µM*
CCN(CC)S(=O)(=O)c1ccc2oc(SCC(=O)Nc3cc(C)on3)nc2c1	?	?	?	3.7µM*	-3%	17%
COc1ccc(-n2ncc(N(C)n3cccc3)c(Cl)c2=O)cc1	-6%	17%	i	i	10%	2%
Cc1ccc(-n2ccc(=O)c(C(=O)Nc3ccc(S(=O)(=O)N4CCOCC4)cc3)n2)cc1	-9%	1%	i	i	9%	0%
O=C(COc1ccc(-n2ccnc2)cc1)Nc1cccc(Cl)c1	5%	-21%	?	5.8µM*	0%	0%
CCC(=O)NC(c1ccc(OC)cc1)c1c(O)ccc2ccccc12 (stereo not given)	?	nt	?	?	nt	20%
O=C1CC(=O)CC(c2ccccc2)C1	-1%	4%	i	i	11%	0%
CCOn1c(SCC)nc2ccccc2c1=O	0%	-5%	i	i	13%	7%
CCCCN(C)C(=O)c1nc2ccccn2c1CN1CCC[C@H]1C(=O)OC	-6%	15%	i	i	0%	-8%
Cc1cccn2c(=O)c3cc(C(=O)NCCc4ccccc4)c(=N)n(Cc4ccco4)c3nc12	6.5µM*	5.2µM*	i	?	6.5µM*	13µM*
CCOC(=O)c1c(-c2cccs2)csc1NC(=O)COC(=O)c1c(C)noc1C	6%	-7%	i	21µM*	-20%	?
CCOc1ccc(NC(=O)Nc2cc(C)ccc2F)cc1	13%	?	i	13µM*	?	7%
CSc1ccccc1NC(=O)c1ccc(N2CC3CC(C2)c2cccc(=O)n2C3)c(NC(=O)c2ccncc2)c1 (stereo not given)	-20%	0%	i	i	4%	2%
COc1ccc(NC(=O)Cn2nnc(-c3ccccc3NS(=O)(=O)c3ccccc3)n2)cc1	-3%	?	23µM*	2.9µM*	-19%	8%
CCc1ccc2[nH]c(=O)c(CN(CCCN3CCOCC3)C(=O)Nc3ccc(F)cc3)cc2c1	-1%	?	?	i	?	7%
CC(C)(C)n1cnc2cc(NCc3cccs3)ccc21	-2%	3%	i	?	2%	2%
CCOc1cc(C)c(C(C)C)cc1S(=O)(=O)N1CC(C)OC(C)C1 (stereo not given)	12%	-10%	i	?	-1%	2%
Cc1noc(C)c1NC(=O)N(C)C[C@H]1Oc2c(NC(=O)c3ccncc3)cccc2C(=O)N([C@H](C)CO)C[C@@H]1C	-1%	-1%	i	?	-4%	12%
CCN(c1cccc(C)c1)S(=O)(=O)c1cnc[nH]1	1%	-4%	i	i	7%	21µM*
COc1ccc(C[C@H]2CN3C(=NC[C@@H]3C(C)C)N2CCNC(=O)CCC2CCCCC2)cc1	?	-19%	i	i	-1%	?
